ALDH1A1 block: ALDH1A1 (human) enzyme inhibition | P00352 | Purified ALDH1A1, NADH fluorescence, propionaldehyde substrate | Potency, µM (highest dose often 75.3 µM), for the others: top-dose activity, negative = inhibition, hits mostly inhibitors | 220,000 tested, 7.3% active | AID 1030; active means well fitted inhibition curve with a large enough effect, not every such curve was filed as active; inconclusive means small, poorly fitted or top-dose-only effect, or another doubt; inactive means no such curve, though single readings can be large or run the other way;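 further: potency means the concentration at half of the fitted maximal effect; plate controls were no enzyme wells and a reference inhibitor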
HPGD inh: HPGD (human) dehydrogenase inhibition. 150,000 tested, 4.3% active. AID 894. purified HPGD, NADH fluorescence kinetic, PGE2 substrate. P15428. Potency, µM, inactives show top-dose activity change, negative = inhibition, hits mostly inhibitors; active means well fitted inhibition curve with a large enough effect, not every such curve was filed as active; inconclusive means small, poorly fitted or top-dose-only effect, or another doubt; inactive means no such curve, though single readings can be large or run the other way; further: potency means the concentration at half of the fitted maximal effect
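20 nM HPGD preincubated 15 min at room temperature with compound in 50 mM Tris-HCl pH 8, 0.01% Tween 20. Started with 1 mM NAD+ and 30 uM prostaglandin E2; NADH fluorescence (360/450 nm) read 5 times over 30-s intervals, last minus first.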
NPSR antag: antagonists of human neuropeptide S receptor cAMP signaling; CHO-NPSR cells, cAMP TR-FRET, antagonist mode; Potency, µM (titrated, usually from 38.3 µM), inactives show top-dose activity change, negative = inhibition, usual class: inhibitors; 220,000 tested, 1% active; AID 1461; further: potency means the concentration at half of the fitted maximal effect; nearly all actives have a fitted effect of over 50% in size
Target sequence (Q6W5P4 whole entry, looked up): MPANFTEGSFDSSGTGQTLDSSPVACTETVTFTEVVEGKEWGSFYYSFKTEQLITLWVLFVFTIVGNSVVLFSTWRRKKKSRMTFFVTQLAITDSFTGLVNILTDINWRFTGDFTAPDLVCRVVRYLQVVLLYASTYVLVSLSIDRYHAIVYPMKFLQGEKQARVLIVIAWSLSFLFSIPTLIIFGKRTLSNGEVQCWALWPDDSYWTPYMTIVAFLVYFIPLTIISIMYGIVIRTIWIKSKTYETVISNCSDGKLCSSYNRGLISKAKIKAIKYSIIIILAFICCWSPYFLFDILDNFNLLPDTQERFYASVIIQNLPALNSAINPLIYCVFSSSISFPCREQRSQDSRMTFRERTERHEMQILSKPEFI
IMPase Li inh: cell-permeable IMPase inhibitors with lithium potentiation; CHO-M1 cells, IP1 TR-FRET (IP-One), carbachol + lithium; Potency, µM (series often up to 59.4 µM), for the others: top-dose activity, negative = IMPase inhibition, hits mostly inhibitors; 210,000 tested, 0.35% active;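 further: IP1 builds up when IMPase is blocked and the TR-FRET signal falls; potency means the concentration at half of the fitted maximal effect; plate controls were basal vehicle for no effect and high inhibitor control for full effect; nearly all actives have a fitted effect of over 50% in size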
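Lithium-sensitised IP1 accumulation assay; M1-expressing CHO cells treated 30 min at 37C with compound. Competitive antibody detection by time-resolved FRET followed a 10 min room-temperature lysis step.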
IMPase cell inh: membrane-permeable compound that blocks inositol monophosphatase. P97697. CHO-M1 cells, IP1 accumulation, HTRF TR-FRET ratio. inhibition (IP1 accumulation), % at 46.1 µM. 120,000 tested, under 10 active; active means well fitted curve in the direction sought with a large enough effect in the signal ratio, not every such curve was filed as active; inconclusive means small, poorly fitted or top-dose-only effect, or a change in a side signal; inactive means no such curve, though single readings can be large or run the other way; the % refers to the signal ratio;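 further: cells stimulated with carbachol in lithium chloride buffer; plate controls were DMSO basal wells for no effect and reference inhibitor wells for full effect; higher means more IMPase inhibition seen as more IP1 and lower FRET ratio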
Target sequence (P97697 whole entry, looked up): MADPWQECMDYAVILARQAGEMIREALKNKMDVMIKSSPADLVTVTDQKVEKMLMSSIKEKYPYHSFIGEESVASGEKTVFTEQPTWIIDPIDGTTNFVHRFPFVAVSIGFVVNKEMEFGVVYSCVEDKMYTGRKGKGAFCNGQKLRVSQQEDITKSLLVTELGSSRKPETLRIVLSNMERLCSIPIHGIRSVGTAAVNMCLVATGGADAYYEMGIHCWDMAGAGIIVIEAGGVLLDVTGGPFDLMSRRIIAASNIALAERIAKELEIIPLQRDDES
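In this qHTS, compounds (final up to 46 uM) act on CHO-M1 cells that are then activated through the M1 receptor with carbachol, in pH 7.4 buffer containing 50 mM LiCl, for 30 min. IP1 accumulation is quantified by the IP-One immunoassay.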
PNC inhibitor: perinucleolar compartment assembly inhibition | PC3M PTB-GFP, PNC prevalence imaging, 16 h; hits give low values | activity change (PNC), negative = inhibition, % at 10 µM | 140,000 tested, 3.1% active | AID 2417;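 active means readout at or below -70, meaning at least 70% loss of cells showing the perinucleolar compartment, a nuclear body marking cancer cells; inconclusive means readout between -30 and a set limit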;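 further: plate controls were DMSO wells for no effect and camptothecin positive control wells for full effect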
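Compounds are pinned in duplicate onto adhered PC3M cells stably expressing GFP-tagged PTB and incubated 16 h at 37 C. Cells are then fixed, nuclei stained with Hoechst, and PNC-positive cells counted.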
Active calls of the source: *; ? = inconclusive; nt = no result shown; [ ] = dose if it differs, or a comment. Most compounds without a hit are left out; they make up all but 11% or so of the library. Unless noted, the call rests on the fitted dose curve; in most records, active means well fitted curve in the direction sought with a large enough effect; inconclusive means small, poorly fitted or top-dose-only effect, or another doubt; inactive means no such curve, though single readings can be large; an effect the other way counts as inactive or inconclusive. Unless noted, on the % scale 0 is the no-effect control and ±100 the full control effect.

SMILES	ALDH1A1 block	HPGD inh	NPSR antag	IMPase Li inh	IMPase cell inh	PNC inhibitor
O=C(O)c1ccc(Cl)c(NC(=S)NC(=O)c2ccccc2[N+](=O)[O-])c1	22.4µM*	nt	12.8%	-0.8%	nt	nt
O=C(CSc1cn(CCNC(=O)c2ccccc2)c2ccccc12)NCc1ccco1	?	-9.8%	-24.4%[46.1 µM]	8.3%[38.3 µM]	11.3	-2.0
N#Cc1c(NC(=O)CCC(=O)O)sc2c1CCCCC2	14.1µM*	nt	-7.1%	7.0%	nt	nt
c1ccc(CCc2nn3c(C4COc5ccccc5O4)nnc3s2)cc1 (centres undefined)	10µM*	10µM*	-16.3%[46.1 µM]	25.8%[38.3 µM]	8.4	-7.2
O=C(c1cn(-c2ccccc2)nc1-c1cccc(Br)c1)N1CCOCC1	25.1µM*	nt	-0.4%	1.7%	nt	nt
Cc1ccnc(NC(=O)c2ccc(Cl)cc2Cl)n1	-11.4%	nt	-2.6%	12.7%	nt	nt
Cc1cc(OCC(=O)NCc2cccnc2)ccc1[N+](=O)[O-]	1.8%	nt	1.9%	3.8%	nt	nt
N#Cc1c(-c2ccccc2Cl)cc(-c2ccccc2)[nH]c1=S	10µM*	nt	-7.7%	-18.2%	nt	nt
CCn1c(SCC(=O)Nc2sc3c(c2C#N)CCC(C(C)(C)C)C3)nnc1-c1ccco1 (centres undefined)	39.8µM*	-23.0%	-8.8%[46.1 µM]	-2.4%[38.3 µM]	3.1	23.8
Cc1cc(C)c(C)c(S(=O)(=O)NCc2ccc(C(=O)N3CCCC3)cc2)c1C	?	nt	24.3%	nt	nt	nt
COc1ccc(C=O)c(OC)c1	?	nt	6.6%	2.4%	nt	nt
O=S(=O)(NCc1ccco1)c1ccc(S(=O)(=O)N2CCCC2)cc1	8.91µM*	nt	3.6%	0.2%	nt	nt
CC(/C=C1\SC(=S)N(NS(=O)(=O)c2ccc(C)cc2)C1=O)=C\c1ccccc1	nt	nt	-49.9%	nt	nt	nt
N/C(=N\OC(=O)c1ccc(Cl)cc1Cl)c1cccnc1	?	nt	2.2%	1.7%	nt	nt
COc1ccc(C2C/C(=N\O)C(C)(C)O2)cc1 (centres undefined)	9.6%	-7.3%	-11.4%[46.1 µM]	-11.9%[38.3 µM]	-4.6	12.4
Cc1ccc(S(=O)(=O)c2nc(-c3ccccc3)oc2NCCCN2CCOCC2)cc1	?	nt	-20.7%	15.5%	nt	nt
COc1cc(OC)c(C(=O)OCC(=O)N(Cc2ccccc2)C(C)(C)C)cc1OC	-6.8%	nt	-4.9%	-2.7%	nt	nt
C/C(=N\NC(=O)CCc1ccccc1)c1ccc(Br)cc1	6.6%	nt	-12.5%	6.4%	nt	nt
COc1ccc(NC(=O)CCCn2c(=O)c3sccc3n(Cc3ccccc3C)c2=O)cc1	3.98µM*	-15.3%	-9.2%	11.9%	nt	-5.6
O=C(Nc1ccc(C(=O)O)cc1)/C(=C/c1ccc2c(c1)OCO2)NC(=O)c1cccc(Br)c1	3.8%	nt	2.6%	-3.8%	nt	nt
O=C(NC1(C(F)(F)F)C(=O)Nc2c1c(=O)[nH]c(=O)n2Cc1ccccc1)c1ccc(Cl)cc1Cl (centres undefined)	-1.7%	-21.8%	-4.3%[46.1 µM]	0.0%[38.3 µM]	5.7	49.8
O=C(NCc1ccco1)c1cccc(NC(=O)c2ccccc2)c1	-1.0%	-27.7%	-4.0%[46.1 µM]	1.5%[38.3 µM]	0.5	22.2
CC(C)(C)NC(=O)c1ccncc1	13.2%	-1.2%	-8.1%[46.1 µM]	4.1%[38.3 µM]	-4.1	-1.1
CC(=O)c1sc(-c2ccccc2)nc1C	0.2%	nt	-4.4%	-18.4%	nt	nt
COc1c(Cl)cc(-c2noc(C)c2C(=O)NCc2ccc3c(c2)OCO3)cc1Cl	0.708µM*	-6.2%	-0.4%	3.1%	nt	10.1
SMILES	ALDH1A1 block	HPGD inh	NPSR antag	IMPase Li inh	IMPase cell inh	PNC inhibitor
CN=C1N[C@H](c2ccccc2)N(c2ccccc2)S1	1.26µM*	12.6µM*	nt	39.4%	20.7	nt
CCCc1cc(C(=O)Nc2sc3c(c2C(=O)OCC)CCCC3)no1	0.1%	?	7.4%[46.1 µM]	27.6%[38.3 µM]	4.9	?
COc1ccc(C(=O)NCc2nnc(SCC(=O)N3CCc4ccccc43)n2Cc2ccccc2)cc1	?	-17.2%	-9.9%	2.3%	nt	-100.3*
Cc1sc2cc3c(c(C(=O)c4ccccc4)[n+]2c1C)-c1cccc2cccc-3c12	-2.4%	-10.6%	?	36.6%	nt	15.5
O=C(Nc1ccccc1N1CCN(C(=O)c2ccccc2)CC1)c1cc2ccccc2o1	-2.7%	?	3.98µM*	22.0%[38.3 µM]	-7.7	?
O=C1N=C(N2CCCCC2)SC1=C1CCCC1	?	?	-10.3%[46.1 µM]	-0.9%[38.3 µM]	19.5	-4.9
O=[N+]([O-])c1cnc(Sc2ccncn2)s1	3.16µM*	nt	?	nt	nt	nt
Cc1cc(NC(=O)CCC(=O)N(CC(=O)NC2CCCC2)Cc2ccc3c(c2)OCO3)no1	3.4%	nt	1.0%	-9.4%	nt	nt
c1cc(-c2nnc3n2CCC3)[nH]n1	-13.2%	nt	3.9%[46.1 µM]	nt	9.9	26.1
CCOC(=O)c1cnc(-n2nc(C)cc2C)nc1Oc1ccc(C(=O)OC)cc1	nt	nt	2.8%	nt	nt	nt
COC(=O)c1cc(=O)n(Cc2cccs2)c(=NCc2cccs2)s1	0.316µM*	-14.8%	-10.1%[46.1 µM]	-6.4%[38.3 µM]	-4.1	12.4
COc1cc(/C=C2\S/C(=N/S(=O)(=O)c3ccccc3)NC2=O)c([N+](=O)[O-])cc1OC	-3.8%	7.08µM*	-1.4%[46.1 µM]	-5.9%	0.4	5.9
COC(=O)[C@@H](NC(=O)N1CCC(C)CC1)C(C)C	3.6%	nt	-12.0%	nt	nt	nt
NNC(=O)c1ccc2[nH]c3c(c2c1)CCCC3	17.8µM*	nt	17.9%	0.6%	nt	nt
Cc1ccnc(NC(=O)CCCOc2ccc(Cl)cc2C)c1	2.7%	nt	-29.4%	4.1%	nt	nt
CS(=O)(=O)N1CCN(CC2CC3C=CC2C3)CC1 (centres undefined)	-4.1%	0.6%	6.8%[46.1 µM]	17.8%[38.3 µM]	-0.8	-89.4*
O=C(CCNS(=O)(=O)c1cccc2nonc12)NC1CCCCCC1	25.1µM*	nt	2.6%	-0.3%	nt	nt
COc1ccc(S(=O)(=O)N(CCCN2CCOCC2)Cc2cccc3ccccc23)cc1	6.31µM*	-22.3%	1.1%[46.1 µM]	34.7%[38.3 µM]	0.4	?
COc1ccccc1/C=C1\CCCC2=C1Nc1nnnn1C2c1ccccc1OC (centres undefined)	25.1µM*	-16.5%	-17.7%	6.6%	nt	-1.0
O=C(Nc1ccc(F)cc1)C(c1ccccc1)N1CCN(S(=O)(=O)c2ccccc2)CC1 (centres undefined)	10µM*	-9.3%	-3.6%	3.1%	1.8	-11.7
COc1ccc(-c2nc(S(=O)(=O)c3ccccc3)c(N3CCOCC3)o2)cc1	22.4µM*	-10.0%	-31.9%	-7.4%	nt	5.0
O=C1S/C(=C\c2ccc(O)c([N+](=O)[O-])c2)C(=O)N1c1ccccc1Cl	0.447µM*	nt	-33.7%	17.8%	nt	nt
CCC(C)OC(=O)c1[nH]c2c(c1C)C(=O)CC(c1ccc(N(C)C)cc1)C2 (centres undefined)	3.55µM*	-13.3%	-21.0%[46.1 µM]	40.2%[38.3 µM]	11.4	-22.7
